In PubChem BioAssay (NCI) one finds growth data, which are given here for 14 molecules.

About 83,000 compounds went through this panel and 20% of them were active in at least one assay; those are over-represented in the sample as a whole.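 In brief: 96-well plates, 48 h treatment, single concentration, percent growth endpoint.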 Unmarked numbers belong to inactive results. Activity calls are given as the source filed them. Rule for the calls: active = growth percent below 10; inactive = the rest.

Assay in all cases: NCI-60 one-dose screen, 48 h (100 = growth as untreated, 0 = no growth, -100 = all killed)
Holding throughout (conditions): 10 µM unless noted

Experiment [1] relates to HCT-15 colon.
The subject of experiment [2] is HT29 colon.
Experiment [3] has as its system SNB-75 CNS.
For experiment [4], the system named is SNB-19 CNS.
The subject of experiment [5] is U251 CNS.
The test system of experiment [6] is PC-3 prostate.
Experiment [7] has as its system SK-MEL-5 melanoma.
Experiment [8] deals with UACC-62 melanoma.
The subject of experiment [9] is LOX IMVI melanoma.
Experiment [10] has as its system SK-MEL-28 melanoma.

Turning to `Nc1c(Br)cc2c(c1Br)Cc1cc(Cl)ccc1-2`, the growth in [1] was 109%; in experiment [2], 111%; in [3], 72.4%; in experiment [4], 88.5%; in [5], 101%; in [6], 82.6%. Also, the growth in experiment [7] was 90.5%; in experiment [8] it was 96.2%; in experiment [9], 89.3%; in experiment [10], 98.6%.

For `CCS(=O)(=O)Nc1cccc(Nc2c3cccc(C)c3nc3c(C)cccc23)c1OC`, the growth in [1] is 11.1%; in experiment [2] it was 11.3%; in experiment [3] it was 21.7%; in experiment [4] it was 38.8%; in [5] it was 7.01% (active); in experiment [6], 21.4%. Moreover, the growth in experiment [7] was 17.4%; in experiment [8] it was 45.5%; in experiment [9], 12.8%; in [10], 56.9%.

Consider `Nc1ccc(C2=NNC(=O)Cc3cc4c(cc32)OCCO4)cc1Cl`, for which the growth in experiment [1] was 28.9%; in experiment [2], 9.09% (active); in experiment [3], -1.14% (active); in experiment [4] it was 57.5%; in [5] it was 39.1%; in [6], 53%. For the same molecule, the growth in experiment [7] was 29.8%; in experiment [8] it was 38%; in [9], 39%; in experiment [10] it was 56.4%.

For `COc1cc(OC)cc(-c2ccc(-c3ccc(C(=N)N)s3)s2)c1`, the growth in experiment [1] is -77.4% (active); in experiment [2], -87.4% (active); in [3] it was -91.5% (active); in experiment [4], -82.9% (active); in [5], -90.1% (active); in [6], -83.9% (active). The growth in [7] is -97.4% (active); in experiment [8] it was -90.5% (active); in experiment [9] it was -71.6% (active); in experiment [10] it was -85.3% (active).

In the case of `COc1ccc2nc3cc(Cl)ccc3c(NC(=O)CSc3ccc(Cl)cc3)c2c1`, the growth was -53.6% (active) in [1]; -78.3% (active) in experiment [2]; -99.2% (active) in experiment [3]; -86.4% (active) in experiment [4]; -90.6% (active) in [5]; -81.8% (active) in experiment [6]. Also, the growth in experiment [7] was -98% (active); in experiment [8], -80% (active); in experiment [9] it was -80.3% (active); in [10] it was -96.8% (active).

In the case of `Cc1c(C(N)=O)sc2ncn(CC(=O)NN=C3CCCCC3)c(=O)c12`, the growth in experiment [1] is 109%; in experiment [2], 90.5%; in experiment [3] it was 102%; in experiment [4], 104%; in experiment [5] it was 99.5%; in experiment [6], 122%. Further, the growth was 106% in experiment [7], 99.9% in experiment [8], 103% in experiment [9] and 118% in experiment [10].

As to `O=c1nc(-c2ccccc2)c2cc(-c3ccc(N4CCOCC4)cc3)ccc2[nH]1`, the growth in [1] is 74%; in [2], 84.5%; in experiment [3] it was 106%; in [4] it was 87.4%; in [5], 69.9%; in experiment [6] it was 70.9%. Besides, the growth is 83.6% in experiment [7], 74.3% in experiment [8], 74.5% in [9] and 91.8% in experiment [10].

On to `CCN1C(=O)N(CC)C2C1NN=c1s/c(=C\c3ccc(Br)cc3)c(=O)n12` (stereo not given), for which the growth is 11.4% in experiment [1]; 5.08% (active) in [2]; 26.2% in [3]; 21.4% in [4]; 16.5% in experiment [5]; 18.6% in [6]. Further, the growth was -4.8% (active) in experiment [7], 39.9% in experiment [8], 25.1% in experiment [9] and 59.9% in experiment [10].

On to `CN1C(=O)NC(Cc2c[nH]c3c(Cl)cccc23)C1=O` (stereo not given), for which the growth in [1] was 99.5%; in experiment [2], 110%; in experiment [3], 103%; in experiment [4] it was 106%; in experiment [5], 92.8%; in [6], 82.9%. The growth is 98.5% in experiment [7], 96.1% in [8], 99.7% in experiment [9] and 115% in experiment [10].

Take `CCN(CCC#N)c1ccccc1`: the growth in experiment [1] is 108%; in experiment [2], 109%; in [3], 98.6%; in experiment [4] it was 106%; in [5] it was 103%; in experiment [6], 90.8%. Further, the growth was 111% in experiment [7], 98.2% in experiment [8], 102% in experiment [9] and 113% in experiment [10].

For `COc1cccc(/C=N\Nc2ccc([N+](=O)[O-])cn2)c1O`, the growth in experiment [1] is 29.7%; in experiment [2], 99.1%; in experiment [3], 83.1%; in experiment [4], 50.9%; in [5] it was 21.7%; in experiment [6], 97.5%. For the same molecule, the growth in experiment [7] was 49.8%; in [8], 54.7%; in [9] it was 36.9%; in [10] it was 83.5%.

For `COc1ccc(-c2nc3ccccc3n3cccc23)cc1`, the growth in experiment [1] was 142%; in experiment [2], 107%; in experiment [3] it was 107%; in [4], 140%; in experiment [5], 100%; in experiment [6], 78.6%. The growth in [7] was 99%; in experiment [8] it was 88.3%; in experiment [9] it was 90%; in [10], 111%.

For `COc1ccccc1CNCCCN1C(=O)c2ccc3c4c(ccc(c24)C1=O)C(=O)N(CCCCNCCCN)C3=O`, the growth in experiment [1] was 74.6%; in experiment [2] it was -20.1% (active); in [3], 53.9%; in experiment [4] it was -70.3% (active); in experiment [5], -84.3% (active); in experiment [6], 43.7%. Also, the growth in experiment [7] is -97.1% (active); in [8], -68.7% (active); in experiment [9], -10% (active); in [10], -19.4% (active).

In the case of `CCOC(=O)C1OC2(CCCC2)OC1C(=O)OCC` (stereo not given), the growth is 106% in experiment [1]; 99.2% in [2]; 104% in [3]; 99.3% in experiment [4]; 109% in experiment [5]; 97.6% in experiment [6]. The growth in experiment [7] is 101%; in [8] it was 96.7%; in experiment [9] it was 102%; in experiment [10] it was 122%.
